Experimental data as given in PubChem BioAssay AID1159580 (chemical genetic matrix, 2015).
The whole screen tested about 5,500 compounds, of which about 2,000 (36%) were called active. Not shown: some 18% with an inconclusive outcome. Rule as the data show it: active = normalized growth mostly below about 0.91 (no sharp cut-off); inconclusive = no clear call, values can overlap the other calls; inactive = mostly above about 0.92. This is one part of the list.

Experiment: chemical genetic growth profiling, strain panel (AID 1159580);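 also: tested at 20 µM; growth read once vehicle control cultures reached saturation at 30 °C; 1 = growth at the plate median or of vehicle wells; lower values mean less growth of the strain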
Settings: growth OD
[1] = S. cerevisiae deletion strains, locus YMR263W, strain SAP30, active compounds read low
[2] = S. cerevisiae deletion strains, locus YNL153C, strain GIM3, active compounds read low
[3] = S. cerevisiae deletion strains, locus YNL322C, strain KRE1, active compounds read low
[4] = S. cerevisiae deletion strains, locus YPL241C, strain CIN2, active compounds read low
[5] = S. cerevisiae deletion strains, locus YDL101C, strain DUN1, active compounds read low
[6] = S. cerevisiae deletion strains, locus YHR030C, strain SLT2, active compounds read low

Measured: normalized growth

[N-]=[N+]=Nc1ccc(C(=O)CSC[C@H](NC(=O)CC[C@H](N)C(=O)O)C(=O)NCC(=O)O)cc1
inactive: S. cerevisiae deletion strains, locus YAL040C, strain CLN3, active compounds read low 1.02 | S. cerevisiae deletion strains, locus YDR363W, strain ESC2, active compounds read low 0.999 | S. cerevisiae deletion strains, locus YER002W, strain NOP16, active compounds read low 0.989 | S. cerevisiae deletion strains, locus YGR229C, strain SMI1, active compounds read low 1 | [1] 0.997 | [2] 0.99 | S. cerevisiae deletion strains, locus YNL175C, strain NOP13, active compounds read low 1.01 | S. cerevisiae deletion strains, locus YNL197C, strain WHI3, active compounds read low 1.01 | S. cerevisiae deletion strains, locus YNL224C, strain SQS1, active compounds read low 1.01 | [3] 1.01 | S. cerevisiae deletion strains, locus YOR083W, strain WHI5 (second series), active compounds read low 1.01 | [4] 0.996

CSc1ccc(C(=O)O)s1
active: S. cerevisiae deletion strains, locus YGR078C, strain PAC10, active compounds read low 0.926 | S. cerevisiae deletion strains, locus YHR087W, strain rtc3, active compounds read low 0.862 | S. cerevisiae deletion strains, locus YJR075W, strain HOC1, active compounds read low 0.874
inactive: S. cerevisiae deletion strains, locus YAL013W, strain DEP1, active compounds read low 0.969 | S. cerevisiae deletion strains, locus YBR229C, strain ROT2, active compounds read low 0.931 | S. cerevisiae deletion strains, locus YCL061C, strain MRC1, active compounds read low 0.938 | [5] 0.939 | S. cerevisiae deletion strains, locus YDR150W, strain NUM1, active compounds read low 0.945 | S. cerevisiae deletion strains, locus YEL061C, strain CIN8, active compounds read low 1.03 | [6] 1.16 | S. cerevisiae deletion strains, locus YJR043C, strain POL32, active compounds read low 0.961 | S. cerevisiae deletion strains, locus YKL190W, strain CNB1, active compounds read low 1.01 | S. cerevisiae deletion strains, locus YLR039C, strain RIC1, active compounds read low 1.04 | S. cerevisiae deletion strains, locus YLR058C, strain SHM2 (second series), active compounds read low 0.945 | S. cerevisiae deletion strains, locus YLR085C, strain ARP6, active compounds read low 1.1 | S. cerevisiae deletion strains, locus YLR262C, strain YPT6, active compounds read low 1.01 | S. cerevisiae deletion strains, locus YML094W, strain GIM5, active compounds read low 1.04 | S. cerevisiae deletion strains, locus YMR219W, strain ESC1, active compounds read low 0.957 | [1] 0.955 | S. cerevisiae deletion strains, locus YMR307W, strain GAS1, active compounds read low 1.05 | S. cerevisiae deletion strains, locus YNL128W, strain TEP1, active compounds read low 1.01 | [2] 0.932 | S. cerevisiae deletion strains, locus YNL298W, strain CLA4 (second series), active compounds read low 1.07 | [3] 0.944 | S. cerevisiae deletion strains, locus YNR030W, strain Alg12, active compounds read low 1.03 | S. cerevisiae deletion strains, locus YPL055C, strain LGE1, active compounds read low 0.883 | [4] 0.906 | S. cerevisiae deletion strains, locus YPR135W, strain CTF4, active compounds read low 1.11 | S. cerevisiae strains, strain wild type, active compounds read low 1.01

N#Cc1c(Br)cnn1Cc1cc(C(F)(F)F)cc(C(F)(F)F)c1
inactive: S. cerevisiae deletion strains, locus YAR019C, strain CDC15, active compounds read low 0.997 | S. cerevisiae deletion strains, locus YBL105C, strain PKC1, active compounds read low 1 | S. cerevisiae deletion strains, locus YBR135W, strain CKS1, active compounds read low 1.01 | S. cerevisiae deletion strains, locus YBR136W, strain MEC1, active compounds read low 0.995 | S. cerevisiae deletion strains, locus YBR160W, strain CDC28, active compounds read low 0.999 | S. cerevisiae deletion strains, locus YDL017W, strain CDC7, active compounds read low 0.995 | S. cerevisiae deletion strains, locus YDL028C, strain MPS1, active compounds read low 1 | [5] 0.988 | S. cerevisiae deletion strains, locus YDL108W, strain KIN28, active compounds read low 0.997 | S. cerevisiae deletion strains, locus YDL132W, strain cdc53, active compounds read low 0.999 | S. cerevisiae deletion strains, locus YDL214C, strain PRR2, active compounds read low 0.863 | S. cerevisiae deletion strains, locus YDR052C, strain DBF4, active compounds read low 0.993 | S. cerevisiae deletion strains, locus YDR054C, strain cdc34, active compounds read low 0.989 | S. cerevisiae deletion strains, locus YDR226W, strain ADK1, active compounds read low 1 | S. cerevisiae deletion strains, locus YDR477W, strain SNF1, active compounds read low 0.939 | S. cerevisiae deletion strains, locus YER123W, strain YCK3, active compounds read low 0.842 | S. cerevisiae deletion strains, locus YER133W, strain GLC7, active compounds read low 0.919 | S. cerevisiae deletion strains, locus YFL009W, strain cdc4, active compounds read low 0.993 | S. cerevisiae deletion strains, locus YFL029C, strain CAK1, active compounds read low 0.998 | S. cerevisiae deletion strains, locus YFR003C, strain YPI1, active compounds read low 1 | S. cerevisiae deletion strains, locus YFR019W, strain FAB1, active compounds read low 0.936 | S. cerevisiae deletion strains, locus YFR028C, strain CDC14, active compounds read low 1 | S. cerevisiae deletion strains, locus YGR040W, strain KSS1, active compounds read low 0.925 | S. cerevisiae deletion strains, locus YGR052W, strain FMP48, active compounds read low 0.946 | S. cerevisiae deletion strains, locus YGR092W, strain DBF2, active compounds read low 0.919 | [6] 0.933 | S. cerevisiae deletion strains, locus YHR079C, strain IRE1, active compounds read low 0.93 | S. cerevisiae deletion strains, locus YHR082C, strain KSP1, active compounds read low 0.907 | S. cerevisiae deletion strains, locus YHR205W, strain SCH9, active compounds read low 0.817 | S. cerevisiae deletion strains, locus YIL147C, strain SLN1, active compounds read low 0.99 | S. cerevisiae deletion strains, locus YJL095W, strain BCK1, active compounds read low 0.941 | S. cerevisiae deletion strains, locus YJL128C, strain PBS2, active compounds read low 0.887 | S. cerevisiae deletion strains, locus YJL157C, strain FAR1, active compounds read low 0.909 | S. cerevisiae deletion strains, locus YJR016C, strain ILV3, active compounds read low 0.989 | S. cerevisiae deletion strains, locus YJR066W, strain TOR1 (second series), active compounds read low 0.919 | S. cerevisiae deletion strains, locus YJR066W, strain TOR1, active compounds read low 0.952 | S. cerevisiae deletion strains, locus YKL048C, strain ELM1, active compounds read low 0.957 | S. cerevisiae deletion strains, locus YKL067W, strain YNK1, active compounds read low 0.895 | S. cerevisiae deletion strains, locus YKL101W, strain HSL1, active compounds read low 0.878 | S. cerevisiae deletion strains, locus YKL193C, strain SDS22, active compounds read low 0.996 | S. cerevisiae deletion strains, locus YKL203C, strain TOR2, active compounds read low 1 | S. cerevisiae deletion strains, locus YLR133W, strain CKI1, active compounds read low 0.926 | S. cerevisiae deletion strains, locus YLR403W, strain SFP1, active compounds read low 0.933 | S. cerevisiae deletion strains, locus YML070W, strain DAK1, active compounds read low 0.884 | S. cerevisiae deletion strains, locus YMR001C, strain CDC5, active compounds read low 0.997 | S. cerevisiae deletion strains, locus YMR205C, strain PFK2 (second series), active compounds read low 0.907 | S. cerevisiae deletion strains, locus YMR277W, strain FCP1, active compounds read low 1 | S. cerevisiae deletion strains, locus YNL006W, strain LST8, active compounds read low 0.997 | S. cerevisiae deletion strains, locus YNL020C, strain ARK1, active compounds read low 0.888 | S. cerevisiae deletion strains, locus YNL161W, strain CBK1, active compounds read low 0.994 | S. cerevisiae deletion strains, locus YNL183C, strain NPR1, active compounds read low 0.931 | S. cerevisiae deletion strains, locus YNL207W, strain RIO2, active compounds read low 0.99 | S. cerevisiae deletion strains, locus YNL222W, strain SSU72, active compounds read low 0.996 | S. cerevisiae deletion strains, locus YNL307C, strain MCK1 (second series), active compounds read low 0.903 | S. cerevisiae deletion strains, locus YOL078W, strain AVO1, active compounds read low 0.999 | S. cerevisiae deletion strains, locus YOL136C, strain PFK27, active compounds read low 0.859 | S. cerevisiae deletion strains, locus YOR061W, strain CKA2, active compounds read low 0.867 | S. cerevisiae deletion strains, locus YOR119C, strain RIO1, active compounds read low 0.974 | S. cerevisiae deletion strains, locus YOR231W, strain MKK1, active compounds read low 0.903 | S. cerevisiae deletion strains, locus YOR329C, strain SCD5, active compounds read low 0.991 | S. cerevisiae deletion strains, locus YPL031C, strain PHO85, active compounds read low 0.922 | S. cerevisiae deletion strains, locus YPL153C, strain RAD53, active compounds read low 0.928 | S. cerevisiae deletion strains, locus YPL204W, strain HRR25, active compounds read low 0.943 | S. cerevisiae deletion strains, locus YPL209C, strain IPL1, active compounds read low 1 | S. cerevisiae deletion strains, locus YPL256C, strain CLN2, active compounds read low 0.876 | S. cerevisiae deletion strains, locus YPR025C, strain CCL1, active compounds read low 0.999 | S. cerevisiae deletion strains, locus YPR106W, strain ISR1, active compounds read low 0.983 | S. cerevisiae deletion strains, locus YPR111W, strain DBF20, active compounds read low 0.959 | S. cerevisiae deletion strains, strain NNK1, active compounds read low 0.956 | S. cerevisiae deletion strains, strain TSCII, active compounds read low 0.998
active: S. cerevisiae deletion strains, locus YLR113W, strain HOG1, active compounds read low 0.761
